The values that follow come from PubChem BioAssay (EPA / NIEHS).

Assay [1] can be described thus: CCTE_Shafer_MEA_acute_spike_number: CCTE's Neural Acute Assay for Total Number of Spikes, Shafer Lab (AID 2284008). The procedure, abridged: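 Read-out is the total spike count over 40 min, expressed as percent change from each well's own pre-treatment baseline and fitted in the loss direction against DMSO. Rat cortical neurons were exposed at 0.03-40 uM on DIV 13 or 15.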

The nature of assay [2]: CCTE_Shafer_MEA_acute_firing_rate_mean: CCTE's Neural Acute Assay for Mean Firing Rate, Shafer Lab (AID 2284009).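 Also: analyzed for loss of signal so actives lower firing rate relative to DMSO.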 Put shortly: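 Primary rat cortical neurons on 16-electrode MEA wells were exposed on DIV 13 or 15 to compound (0.03-40 uM). Spike counts per recording time, averaged over electrodes, were compared between 40-min baseline and 40-min post-exposure recordings as percent change.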

The nature of assay [3]: CCTE_Harrill_HTTr_Viability_MCF7: CCTE's 6-hour Cell Viability Assessment for the High-Throughput Transcriptomics (HTTr) Platform, in MCF-7 cells cultured in DMEM + 10% fetal bovine serum, Harrill Lab (AID 2284010). Put shortly: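 Propidium iodide exclusion, imaged by high-content analysis, gauged viability after a six-hour exposure across eight concentrations. Cells were MCF-7 grown in DMEM with 10% fetal bovine serum; fits run in both directions against DMSO.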

Assay [4] in a line: CCTE_Harrill_HTTr_Apoptosis_MCF7: CCTE's 6-hour Apoptosis Assessment for the High-Throughput Transcriptomics (HTTr) Platform, in MCF-7 cells cultured in DMEM + 10% fetal bovine serum, Harrill Lab (AID 2284011). Put shortly: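 MCF-7 (DMEM + 10% FBS), 384-well; 8-pt dilution series, 6 h chemical exposure; caspase-3/7 activation via CellEvent Caspase 3/7 Green, HCI; bidirectional fit vs DMSO.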

Assay [5] can be described thus: CCTE_Harrill_HTTr_CellCount_MCF7: CCTE's Cell Proliferation Assessment for the High-Throughput Transcriptomics (HTTr) Platform, Harrill Lab (AID 2284012; active = hit-call score of the fitted dose curve at least 0.9, where 1 is the maximum;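 also: cells exposed to compound for six hours; intended direction is loss of nuclei count meaning fewer cells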). Put shortly: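 Cell count from high-content imaging of Hoechst-labeled nuclei serves as viability/growth readout. Chemicals were applied to MCF-7 cells in eight concentrations for six hours, with fitting in both directions relative to DMSO.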

Assay [6] can be described thus: CCTE_Shafer_MEA_acute_burst_number: CCTE's Neural Acute Assay for Single-Electrode Bursts, Shafer Lab (AID 2284013). The procedure, abridged: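 Primary rat cortical neurons on 16-electrode MEA wells, DIV 13 or 15, exposed to compound (0.03-40 uM; ≥3 wells); 40-min recordings at 37 C before and after treatment. Burst count expressed as percent change from baseline, DMSO as negative control.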

Assay [7] in a line: CCTE_Shafer_MEA_acute_burst_duration_mean: CCTE's Neural Acute Assay for Mean Burst Duration, Shafer Lab (AID 2284014).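 Also: hits are decreases in mean burst duration relative to DMSO controls.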 Put shortly: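 Mean burst duration was compared between a 40 min baseline and a 40 min recording in the presence of compound (0.03-40 uM, 37 C), giving percent change per well. Cultures were rat cortical neurons at DIV 13 or 15; wells needed ≥10 active electrodes.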

Assay [8] is described as follows: CCTE_Shafer_MEA_acute_per_burst_spike_number_mean: CCTE's Neural Acute Assay for Average Number of Spikes Per Burst, Shafer Lab (AID 2284015).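 Also: hits are decreases in mean spikes per burst versus baseline.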 The procedure, abridged:
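Rat primary cortical neurons on 48-well MEAs (DIV 13 or 15) were treated with 0.03-40 uM compound at 37 C. Mean spikes per burst over 40 min were recorded before and after exposure and expressed as percent change from baseline, relative to DMSO.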

Assay [9] in a line: CCTE_Shafer_MEA_acute_interburst_interval_mean: CCTE's Neural Acute Assay for Mean Interburst Interval, Shafer Lab (AID 2284016).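 Also: percent change of mean interburst interval versus each well's own pre-dose baseline; curves fitted for decrease in interburst interval relative to DMSO.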 The procedure, abridged: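 Rat primary cortical neurons on 48-well MEAs at DIV 13 or 15 were exposed acutely to 0.03-40 uM. Spikes detected at 8x rms noise, 37 C. Mean interburst interval from 40 min recordings expressed as percent change from 40 min pre-treatment baseline.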

Assay [10] can be described thus: CCTE_Shafer_MEA_acute_burst_percentage_mean: CCTE's Neural Acute Assay for Percentage of Spikes in a Burst, Shafer Lab (AID 2284017). Put shortly:
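Primary rat cortical neurons on 48-well MEA plates, treated on DIV 13 or 15 at 0.03-40 uM. Spikes detected at 8x rms noise at 37C; percent change from 40-min baseline to 40-min post-dose recording, fitted versus DMSO.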

A short description of assay [11]: CCTE_Shafer_MEA_acute_burst_percentage_std: CCTE's Neural Acute Assay for Standard Deviation of Burst Percentage, Shafer Lab (AID 2284018).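 Also: fitted in the negative direction so actives lower burst percentage SD.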 Put shortly:
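Value is percent change from baseline in the across-electrode SD of spikes-in-bursts percentage, wells with >/= 10 active electrodes. Acute 40-min exposure to 0.03-40 uM on DIV 13 or 15 rat cortical cultures, recorded at 37 C after 40-min baseline.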

Assay [12] can be described thus: CCTE_Shafer_MEA_acute_per_network_burst_spike_number_mean: CCTE's Neural Acute Assay for Average Number of Spikes in a Network Burst, Shafer Lab (AID 2284019).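 Also: curve fitted for loss of signal so actives reduce spikes per network burst.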 The procedure, abridged: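 Percent change from baseline in mean spikes per network burst, spikes detected at 8x rms noise. Each compound at 0.03-40 uM in at least three wells of rat cortical cultures, recorded 40 min before and 40 min during exposure.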

The nature of assay [13]: CCTE_Shafer_MEA_acute_per_network_burst_spike_number_std: CCTE's Neural Acute Assay for Standard Deviation of Number of Spikes in a Network Burst, Shafer Lab (AID 2284020).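 Also: fitted for decrease in spike-number SD versus DMSO so actives lower it.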 Put shortly: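 Endpoint: percent change from 40 min baseline in standard deviation of spikes per network burst, after 40 min compound exposure (0.03-40 uM, 37 C). Cortical rat neurons on MEA at DIV 13 or 15; spikes detected at 8x rms noise, 300-5000 Hz band-pass.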

Assay [14] can be described thus: CCTE_Shafer_MEA_acute_per_network_burst_electrodes_number_mean: CCTE's Neural Acute Assay for Mean Number of Electrodes in a Network Burst, Shafer Lab (AID 2284021).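 Also: curves fitted for decreases only so hits reduce electrodes per burst.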 Put shortly:
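Primary rat cortical networks, mwMEA, 37 C. 20 min stabilization, 40 min baseline, compound 0.03-40 uM, 40 min re-record. Wells need >=10 active electrodes; percent change per well, negative fitting direction.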

Assay [15] in a line: CCTE_Shafer_MEA_acute_network_burst_percentage: CCTE's Neural Acute Assay for Percentage of Network Bursts, Shafer Lab (AID 2284022).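 Also: curves fitted for loss so actives lower network burst percentage.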 The procedure, abridged: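 Readout is the fraction of spikes falling in network bursts, expressed as per-well percent change from a 40-min pre-exposure baseline. Primary rat cortical neurons on MEA were exposed to 0.03-40 uM compound on DIV 13 or 15 and recorded for 40 min at 37 C.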

Assay [16] in a line: CCTE_Shafer_MEA_acute_cross_correlation_area: CCTE's Neural Acute Assay for Area of Cross Correlation, Shafer Lab (AID 2284024).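 Also: area under pooled inter-electrode spike cross-correlation near zero lag as percent change from own baseline; curves fitted for loss of cross-correlation area so actives lower synchrony.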 Put shortly:
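Plates equilibrated 20 min at 37 C, then 40 min baseline was recorded, compound was added (0.03-40 uM), and a further 40 min was recorded. Wells needed ≥10 active electrodes (≥5 spikes/min) on exposure day.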

Inconclusive results are not listed. Activity calls are given as the source filed them. The calls were made as follows, unless noted: active = hit-call score of the fitted dose curve at least 0.9, where 1 is the maximum; inactive = score below 0.9.

As for `O=C1CC2(CCCC2)CC(=O)N1CCCCN1CCN(c2ncccn2)CC1`, the call in assay [1], in [2], in assay [3], in assay [4], in assay [5] and in [6] was inactive. The call in assay [7], in assay [8], in assay [9], in [10], in assay [11] and in [13] was inactive. Further, the compound was called inactive in assay [15] and in assay [16]. Moreover, the AC50 in [12] was 1010 nM (active); in [14], 2980 nM (active).
